Among the data in PubChem BioAssay AID624255 (Broad Institute, 2012) are inhibition values, retold here.

In general, inhibition refers to the drop in the measured response relative to a control, in per cent.

The structures appear in SMILES notation. In all, about 77,000 compounds went through this assay and about 4,600 (6%) were called active. About 1% were inconclusive and are not listed.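 How the source made its calls: active means mean inhibition above about 93%, with at least 55% of replicates each passing it (limit read from the data, passing the limit was not always enough); inconclusive means only one of those two conditions holds; inactive means neither condition holds.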 The list comes from a sample in which actives are over-represented; it also holds similar structures and randomly drawn compounds.

This assay can be described thus: growth inhibition of T. cruzi in host fibroblasts – cell-based, beta-gal Tulahuen parasites, NIH3T3 host, luminescence, primary screen (AID 624255). To be noted: T. cruzi beta-gal in NIH3T3, GalScreen luminescence, 90 h; at 8.34 µM; stronger effect = higher value.
Regarding `CN(C)C(=O)[C@@H]1[C@@H](CO)[C@@H]2Cn3c(ccc(-c4ccccc4F)c3=O)[C@@H]2N1C(=O)C1CC1`, the inhibition is 30.9% (inactive).

Consider `Cc1ccc(S(=O)(=O)N(C)C[C@H]2OCCCC[C@@H](C)Oc3ccc(NS(C)(=O)=O)cc3C(=O)N([C@H](C)CO)C[C@@H]2C)cc1`, for which the inhibition is -8.39% (inactive).

For `C[C@H](CO)N1C[C@H](C)[C@H](CN(C)Cc2cccnc2)Oc2cc(C#CC3CCCC3)ccc2S1(=O)=O`, the inhibition is 97.8% (active).

For `CC(C)C#Cc1cnc2c(c1)C(=O)N([C@H](C)CO)C[C@@H](C)[C@H](CN(C)Cc1ccccc1)O2`, the inhibition is -6.87% (inactive).

Turning to `C[C@@H](NC(=O)C[C@@H]1CC[C@@H](NC(=O)C2CCOCC2)[C@@H](CO)O1)c1ccccc1`, the inhibition is 9.21% (inactive).

For the compound `C[C@@H]1CN([C@H](C)CO)C(=O)c2cc(Br)cnc2O[C@@H]1CN(C)C(=O)Nc1ccc(F)cc1`, the inhibition is -142% (inactive).

Regarding `O=C(NC1CCC1)[C@H]1[C@H](CO)[C@H]2Cn3c(ccc(C4=CCCCC4)c3=O)[C@@H]1N2CC1CC1`, the inhibition is -4.56% (inactive).

Regarding `CN1C(=O)c2cc(NC(=O)C3CC3)ccc2OC[C@@H]2O[C@@H](CC(=O)NCC3CCCCC3)CC[C@@H]21`, the inhibition is -7.09% (inactive).

Consider `C[C@H](CO)N1C[C@H](C)[C@H](CN(C)S(C)(=O)=O)Oc2ncc(C3=CCCCC3)cc2C1=O`, for which the inhibition was 47.7% (inactive).

As for `Cc1noc(C)c1NC(=O)N(C)C[C@@H]1OCCCC[C@H](C)Oc2ccc(NS(=O)(=O)c3c(C)noc3C)cc2C(=O)N([C@@H](C)CO)C[C@@H]1C`, the inhibition was -9.2% (inactive).

In the case of `Cc1cccc(-c2ccc([C@H]3[C@H](CO)N4CCCCN(S(=O)(=O)c5cn(C)cn5)C[C@@H]34)cc2)c1`, the inhibition is 41.5% (inactive).

With `COc1ccc(S(=O)(=O)N2CCCCN3[C@H](C2)[C@H](c2ccc(C4=CCCC4)cc2)[C@@H]3CO)cc1`, the inhibition was 7.54% (inactive).

In the case of `CS(=O)(=O)N1CCCCN2[C@H](CO)[C@H](c3ccc(-c4cccc(C#N)c4)cc3)[C@H]2C1`, the inhibition is 74.2% (inactive).

Regarding `CCC(=O)N(C)C[C@@H]1Oc2cc(-c3ccccc3OC)ccc2S(=O)(=O)N([C@H](C)CO)C[C@H]1C`, the inhibition is 52.7% (inactive).

In the case of `Cn1cnc(S(=O)(=O)N2C[C@@H](O)COC[C@@H]3O[C@H](CC(=O)NCc4ccc(F)cc4)CC[C@H]32)c1`, the inhibition was -30.6% (inactive).

`C[C@@H]1CCCCO[C@@H](CN(C)CC2CC2)[C@@H](C)CN([C@H](C)CO)C(=O)c2cc(NC(=O)C3CCCCC3)ccc2O1`: the inhibition was 89% (inactive).

As for `C[C@H]1CN([C@@H](C)CO)S(=O)(=O)c2ccc(C#CCN(C)C)cc2O[C@@H]1CN(C)Cc1ccc(F)cc1`, the inhibition was 115% (active).

On to `C[C@@H]1CN([C@H](C)CO)S(=O)(=O)c2ccc(/C=C/c3ccccc3)cc2O[C@@H]1CN(C)Cc1ccccc1`, for which the inhibition was 81.9% (inactive).

Consider `CCC(=O)Nc1ccc2c(c1)C(=O)N(C)[C@@H]1CC[C@@H](CC(=O)NCCc3ccccc3)O[C@H]1CO2`, for which the inhibition is 49.1% (inactive).

Consider `Cc1noc(C)c1S(=O)(=O)Nc1ccc2c(c1)C(=O)N([C@@H](C)CO)C[C@@H](C)[C@H](CN(C)C(=O)Nc1cccc3ccccc13)O2`, for which the inhibition is -148% (inactive).

On to `O=C(CN1CCOCC1)N1CCCCN2[C@H](CO)[C@H](c3ccc(Br)cc3)[C@H]2C1`, for which the inhibition was 36% (inactive).

As for `CO[C@H]1CN(C)C(=O)c2ccc(NS(C)(=O)=O)cc2OC[C@H](C)N(C(=O)C2CCC2)C[C@H]1C`, the inhibition is 11% (inactive).

For `CCCC#Cc1ccc2c(c1)O[C@@H](CN(C)C(=O)c1ccccc1F)[C@H](C)CN([C@H](C)CO)S2(=O)=O`, the inhibition is 97.6% (active).

For the compound `O=C(C[C@@H]1C[C@@H]2c3cc(NC(=O)CC4CC4)ccc3O[C@@H]2[C@@H](CO)O1)NCCN1CCCCC1`, the inhibition was -43.9% (inactive).

Take `O=C(C[C@H]1CC[C@H]2[C@@H](COC[C@H](O)CN2C(=O)c2ccccc2F)O1)NCc1ccccc1`: the inhibition is -22.2% (inactive).

Regarding `CCCC#Cc1ccc([C@@H]2[C@H](CO)N3CCCCN(S(=O)(=O)c4ccccc4F)C[C@@H]23)cc1`, the inhibition was 37.8% (inactive).

`COc1ccc(-c2ccc3c(c2)[C@H]2[C@H](CCN2C(=O)C2CCOCC2)[C@H](CO)N3C)cc1`: the inhibition was 1.27% (inactive).

Turning to `O=C(C1CCC1)N1CCCCN2[C@H](CO)[C@H](c3ccc(-c4ccncc4)cc3)[C@@H]2C1`, the inhibition was 99.7% (active).

As for `COc1ccc(S(=O)(=O)Nc2ccc3c(c2)CC(=O)N([C@H](C)CO)C[C@H](C)[C@H](CN(C)Cc2ccc(C(F)(F)F)cc2)O3)cc1`, the inhibition was 75% (inactive).

As to `CC(=O)N(C)C[C@H]1Oc2cc(C#CC3CC3)ccc2S(=O)(=O)N([C@H](C)CO)C[C@@H]1C`, the inhibition was 21.1% (inactive).

As to `CO[C@@H]1CN(C)C(=O)c2cc(NC(=O)c3ccccc3)ccc2OC[C@H](C)N(C(=O)CN(C)C)C[C@H]1C`, the inhibition is -60.5% (inactive).

In the case of `CCCC#Cc1ccc([C@H]2[C@H]3CN(Cc4cncnc4)CCCCN3[C@H]2CO)cc1`, the inhibition was 63.2% (inactive).

`C[C@@H]1CN([C@@H](C)CO)S(=O)(=O)c2ccc(-c3ccncc3)cc2O[C@@H]1CN(C)C(=O)C1CCC1`: the inhibition is 76.2% (inactive).

On to `Cn1cnc(S(=O)(=O)N2C[C@H](O)COC[C@@H]3O[C@H](CC(=O)NCc4cccc(F)c4)CC[C@H]32)c1`, for which the inhibition is 34.3% (inactive).

`CO[C@H]1CC[C@@H]2CCOc3c(C#N)cccc3C(=O)N(C)C[C@H](C)C(=O)N(C)C[C@H]1O2`: the inhibition is 30.6% (inactive).

For the compound `CCCN1[C@H](C(=O)NCC)[C@@H](CO)[C@@H]2Cn3c(ccc(C4=CCCC4)c3=O)[C@@H]21`, the inhibition was 32% (inactive).

As for `COc1cccc(C#Cc2cnc3c(c2)C(=O)N([C@@H](C)CO)C[C@H](C)[C@@H](CN(C)C(=O)C2CCC2)O3)c1`, the inhibition is 84.3% (inactive).

Consider `C[C@@H]1CCCCO[C@H](CN(C)Cc2ccccc2)[C@H](C)CN([C@H](C)CO)C(=O)c2cc(NS(=O)(=O)c3ccc(Cl)cc3)ccc2O1`, for which the inhibition is 109% (active).

With `C[C@H]1CN([C@@H](C)CO)C(=O)c2cc(C#Cc3ccc(F)cc3)cnc2O[C@@H]1CN(C)C(=O)Nc1ccc(F)cc1`, the inhibition was 25% (inactive).

As to `CO[C@@H]1CC[C@@H]2CCOc3ccc(C#N)cc3C(=O)N(C)C[C@@H](C)C(=O)N(C)C[C@@H]1O2`, the inhibition is 9.86% (inactive).

`O=C(c1cccc(F)c1)N1CCCCN2[C@H](CO)[C@H](c3ccc(-c4ccncc4)cc3)[C@H]2C1`: the inhibition is 99.9% (active).

With `C/C=C/c1ccc2c(c1)O[C@H](CN(C)C(=O)Cc1ccncc1)[C@@H](C)CN([C@@H](C)CO)S2(=O)=O`, the inhibition was 20.3% (inactive).

In the case of `C[C@H](CO)N1C[C@H](C)[C@H](CN(C)C(=O)Nc2ccc(C(F)(F)F)cc2)OCCCC[C@H](C)Oc2ccc(NC(=O)C3CCCCC3)cc2C1=O`, the inhibition was 99.4% (active).

With `C[C@@H]1CN([C@H](C)CO)C(=O)c2cc(NC(=O)Nc3ccc(C(F)(F)F)cc3)ccc2O[C@@H](C)CCCCO[C@@H]1CN(C)Cc1ccc(C(F)(F)F)cc1`, the inhibition is 86.3% (inactive).

For `COc1ccc(S(=O)(=O)N(C)C[C@@H]2OCc3ccccc3-c3ccccc3C(=O)N([C@@H](C)CO)C[C@@H]2C)cc1`, the inhibition is 28.9% (inactive).

Regarding `C[C@@H]1CN([C@H](C)CO)C(=O)c2cc(NS(C)(=O)=O)ccc2O[C@@H](C)CCCCO[C@H]1CN(C)S(=O)(=O)c1cn(C)cn1`, the inhibition was 104% (active).

Consider `CC(C)NC(=O)Nc1ccc2c(c1)C(=O)N(C)[C@H]1CC[C@H](CC(=O)NCC3CCCCC3)O[C@@H]1CO2`, for which the inhibition is 22.4% (inactive).

Turning to `C[C@@H]1CN([C@@H](C)CO)S(=O)(=O)c2ccc(-c3ccncc3)cc2O[C@@H]1CN(C)C(=O)Nc1ccc(F)cc1`, the inhibition was 100% (active).

For `C[C@@H]1CCCCO[C@H](CN(C)CC2CCCCC2)[C@H](C)CN([C@H](C)CO)C(=O)c2cc(NC(=O)Nc3ccc(F)cc3)ccc2O1`, the inhibition is 71.7% (inactive).

For the compound `Cc1ccc(-c2ccc3c(c2)O[C@H](CN(C)C)[C@@H](C)CN([C@@H](C)CO)S3(=O)=O)cc1`, the inhibition is 71.8% (inactive).

In the case of `CN1c2ccc(C#Cc3cccnc3)cc2[C@@H]2[C@@H](CCN2S(=O)(=O)c2ccccc2)[C@H]1CO`, the inhibition is 89.6% (inactive).

For the compound `COc1ccc(CN(C)C[C@H]2Oc3ccc(NS(=O)(=O)c4ccc(C)cc4)cc3C(=O)N([C@@H](C)CO)C[C@H]2C)cc1`, the inhibition was 37.9% (inactive).

On to `COc1ccc(S(=O)(=O)Nc2ccc3c(c2)CC(=O)N([C@H](C)CO)C[C@@H](C)[C@H](CN(C)S(=O)(=O)c2c(C)noc2C)O3)cc1`, for which the inhibition was -5.62% (inactive).

With `C[C@H]1CN([C@@H](C)CO)C(=O)c2cc(C#CC(C)(C)O)cnc2O[C@H]1CN(C)C(=O)CC1CC1`, the inhibition was -14.6% (inactive).

Turning to `O=C(Nc1ccccc1F)N1C[C@@H]2[C@H](c3ccccc31)[C@@H](CO)N2C(=O)Nc1ccccc1`, the inhibition was 8.53% (inactive).

`COc1ccc(S(=O)(=O)N2CCCCN3[C@H](CO)[C@@H](c4ccc(C#CC(C)C)cc4)[C@H]3C2)cc1`: the inhibition was 106% (active).

As for `C[C@@H]1CN([C@@H](C)CO)C(=O)c2cc(NC(=O)Nc3ccc4c(c3)OCO4)ccc2O[C@@H]1CN(C)Cc1ccc(Oc2ccccc2)cc1`, the inhibition is 100% (active).

As for `CCCC#Cc1cnc2c(c1)C(=O)N([C@H](C)CO)C[C@H](C)[C@H](CN(C)C(=O)c1cnccn1)O2`, the inhibition was -48.3% (inactive).

On to `C[C@@H]1CN([C@@H](C)CO)C(=O)Cc2cc(NS(=O)(=O)c3ccc(Cl)cc3)ccc2O[C@H]1CN(C)Cc1ccc(C(F)(F)F)cc1`, for which the inhibition is -1.87% (inactive).

For the compound `CC(=O)N1CCCCN2[C@H](CO)[C@H](c3ccc(-c4ccccc4)cc3)[C@@H]2C1`, the inhibition is 72.8% (inactive).

Consider `Cc1noc(C)c1NC(=O)Nc1ccc2c(c1)C(=O)N([C@H](C)CO)C[C@@H](C)[C@H](CN(C)S(=O)(=O)c1ccc(Cl)cc1)OCCCC[C@H](C)O2`, for which the inhibition is 53.3% (inactive).
